# Results filed as inconclusive are left out. Activity calls are given as the source filed them. The calls were made as follows, unless noted: active = hit-call score of the fitted dose curve at least 0.9, where 1 is the maximum; inactive = score below 0.9.
# Columns and labels:
# [1] = ACEA_ER_80hr: ACEA Biosciences xCELLigence Real-Time Cell Analysis on Estrogen Receptor Agonism for Proliferation (AID 2282667; active = hit-call score of the fitted dose curve at least 0.9, where 1 is the maximum); details: T47D proliferation, impedance (xCELLigence), 80 h
# How it was run: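 Real-time electrical impedance tracked growth of the human breast line T47D, with the 80 h post-dosing value used. Dosing spanned eight 1:4 steps down from a 100 uM final top concentration, run in duplicate.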
# [2] = ATG_CRE_CIS: Attagene CIS-FACTORIAL HepG2 Assay for human cAMP Responsive Element (CRE) binding protein 3 (AID 2282926); details: HepG2 CRE cis-reporter, Attagene multiplexed mRNA; actives raise or lower the signal
# How it was run: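 Human liver HepG2, transient MRTU transfection, 24 h compound exposure. Total RNA → oligo(dT) RT → PCR → 6-FAM primer extension → HpaI cut → CE. Activity called both directions vs DMSO.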
# [3] = biological target: CCAAT/enhancer-binding protein beta (Homo sapiens) (UniProt P17676); test: ATG_C_EBP_CIS: Attagene CIS-FACTORIAL HepG2 Assay for human CCAAT/Enhancer Binding Protein (C/EBP) beta (AID 2282927); details: HepG2 Attagene cis-factorial transcription factor reporter; actives raise or lower the signal
# How it was run: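 RT-PCR/capillary electrophoresis fluorescence of reporter mRNA, 24 h post-dose, in HepG2 cells carrying transfected cis-promoter reporter units. Bidirectional curve fitting against DMSO baseline captures gain or loss of signal.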
# [4] = ATG_DR4_LXR_CIS: Attagene CIS-FACTORIAL HepG2 Assay for human Liver X Receptor (LXR), DR4 submotif (AID 2282929); details: HepG2 Attagene DR4 cis-reporter, mRNA transcription; actives raise or lower the signal
# How it was run: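 DR4 cis-reporter in HepG2, 24 h exposure. Detection: RT-PCR, 6-FAM labelling, CE fragment analysis. Endpoint fitted bidirectionally, DMSO = baseline.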
# [5] = ATG_AP_1_CIS: Attagene CIS-FACTORIAL HepG2 Assay for human Activator Protein 1 (AP-1) (AID 2282931); details: HepG2 Attagene cis-factorial AP-1 reporter mRNA; actives raise or lower the signal
# How it was run: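 Cis-regulated reporter units transiently expressed in HepG2 report endogenous transcription-factor activity. Signal: reporter mRNA at 24 h, via RT-PCR and fluorescent capillary electrophoresis. Endpoint derived by bidirectional fitting, DMSO as negative control.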
# [6] = ATG_AP_2_CIS: Attagene CIS-FACTORIAL HepG2 Assay for human Activator Protein 2 (AP-2) (AID 2282932); details: HepG2 AP-2 cis-reporter, Attagene transcription factor profiling; actives raise or lower the signal
# How it was run: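 Bidirectional curve fitting against DMSO was applied to reporter mRNA signals from HepG2 cells 24 h after dosing. Cis-promoter reporter units, transiently transfected, were read by RT-PCR plus capillary electrophoresis.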
# [7] = ATG_BRE_CIS: Attagene CIS-FACTORIAL HepG2 Assay for human Bone Morphogenetic Protein (BMP) Response Element (BRE) (AID 2282933); details: HepG2 BMP response element reporter, Attagene transcription factor profiling; actives raise or lower the signal
# How it was run: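 Fluorescence-labelled reporter cDNA fragments, separated by capillary electrophoresis, gave the signal for this component of a 52-readout multiplex. HepG2 cells were transfected, exposed to chemicals for 24 h, and compared with DMSO using bidirectional fitting.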
# [8] = biological target: Retinoic acid receptor alpha (Homo sapiens) (UniProt P10276); test: ATG_DR5_RAR_CIS: Attagene CIS-FACTORIAL HepG2 Assay for human Retinoic Acid Receptor Alpha (RARE), DR5 submotif (AID 2282934); details: HepG2 Attagene cis-factorial RARE DR5 reporter, mRNA; actives raise or lower the signal;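 as to AC50: reporter responds to endogenous RAR alpha beta and gamma in HepG2 not RARA alone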
# How it was run: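 HepG2 cells transiently transfected with multiplexed reporter units under cis (DR5 RARE) promoters, so endogenous transcription factor activity is measured. After 24 h compound exposure, reporter mRNA is quantified by RT-PCR with fluorescent labelling and capillary electrophoresis; bidirectional fitting versus DMSO.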
# [9] = biological target: Transcription factor E2F1 (Homo sapiens) (UniProt Q01094); test: ATG_E2F_CIS: Attagene CIS-FACTORIAL HepG2 Assay for human E2F Transcription Factor 1 (AID 2282935); details: HepG2 Attagene cis-reporter, E2F reporter RNA transcripts; actives raise or lower the signal
# How it was run: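 Multiplexed cis-reporter assay: HepG2, transient transfection, 24 h dosing, mRNA quantitation by labeled RT-PCR and CE.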
# [10] = ATG_M_61_CIS: Attagene CIS-FACTORIAL HepG2 Assay for M61 Transcription Factor (Internal Marker) (AID 2282937); details: HepG2 Attagene CIS-FACTORIAL M61 internal marker reporter; actives raise or lower the signal
# How it was run: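 Background-control endpoint: HepG2 cells with cis-regulated reporter constructs, 24 h exposure, reporter mRNA detected via fluorescent primer extension and capillary electrophoresis; values from bidirectional fitting with DMSO baseline.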
# [11] = ATG_EGR_CIS: Attagene CIS-FACTORIAL HepG2 Assay for human Early Growth Response 1 (EGR1) (AID 2282938); details: HepG2 Attagene CIS-FACTORIAL EGR reporter mRNA; actives raise or lower the signal
# How it was run: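 Endpoint derived by bidirectional fitting versus DMSO vehicle. Method: cis-promoter reporter units transfected into HepG2, 24 h dosing, RNA isolation, RT-PCR with 6-FAM primer extension and HpaI digestion, then capillary electrophoresis fluorescence detection.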
# [12] = ATG_M_19_CIS: Attagene CIS-FACTORIAL HepG2 Assay for M19 Transcription Factor (Internal Marker) (AID 2282939); details: HepG2 Attagene CIS-FACTORIAL M19 internal marker reporter; actives raise or lower the signal
# How it was run: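 HepG2, MRTU transient transfection, 24 h dosing. Total RNA → RT-PCR → 6-FAM primer extension → HpaI digest → CE fluorescence. Bidirectional curve fit, DMSO negative control.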
# [13] = ATG_ERE_CIS: Attagene CIS-FACTORIAL HepG2 Assay for Estrogen Response Element (ERE) (AID 2282940); details: HepG2 ERE cis-reporter, Attagene RNA transcript; actives raise or lower the signal
# How it was run: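 After a 24 h chemical treatment, RNA from reporter-transfected HepG2 cells is reverse-transcribed, PCR-amplified and fluorescently labelled. Fragments separated by capillary electrophoresis give reporter signal; DMSO serves as negative control.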
# [14] = ATG_Ets_CIS: Attagene CIS-FACTORIAL HepG2 Assay for human Erythroblast Transformation Specific (ETS) (AID 2282941); details: HepG2 ETS cis-reporter transcription, actives raise or lower the signal
# How it was run: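 After transient cis-reporter transfection, HepG2 cells receive test chemical for 24 h. Reporter mRNA levels, measured by RT-PCR and capillary electrophoresis fluorescence, are analysed bidirectionally relative to the DMSO baseline.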
# [15] = biological target: Hepatocyte nuclear factor 3-beta (Homo sapiens) (UniProt Q9Y261); test: ATG_FoxA2_CIS: Attagene CIS-FACTORIAL HepG2 Assay for human Forkhead box A2 (FOXA2) (AID 2282942); details: HepG2 cis-reporter transcription factor activity, 24 h; actives raise or lower the signal
# How it was run: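 Measured: reporter mRNA induction or loss in HepG2 transiently carrying multiple cis-regulated reporter units, 24 h after dosing. Quantified by RT-PCR plus capillary electrophoresis, normalised to DMSO.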
# [16] = ATG_FoxO_CIS: Attagene CIS-FACTORIAL HepG2 Assay for human Forkhead box O (FoxO) (AID 2282943); details: HepG2 Attagene cis-reporter, FoxO element, mRNA; actives raise or lower the signal
# How it was run: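 HepG2 cells transiently transfected with cis-promoter-driven multiple reporter transcription units; 24 h after chemical dosing, reporter mRNA quantified by RT-PCR, fluorescent primer extension, HpaI digestion and capillary electrophoresis. Bidirectional fitting versus DMSO baseline.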
# [17] = ATG_GATA_CIS: Attagene CIS-FACTORIAL HepG2 Assay for human GATA Binding Protein (AID 2282944); details: HepG2 GATA cis-element reporter, Attagene multiplex mRNA; actives raise or lower the signal
# How it was run: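 Cells: HepG2, transiently transfected with cis-regulated reporter transcription units. Exposure: 24 h. Detection: RT-PCR plus capillary electrophoresis of FAM-labeled fragments. Analysis: bidirectional, DMSO as baseline.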
# [18] = ATG_E_Box_CIS: Attagene CIS-FACTORIAL HepG2 Assay for human Enhancer Box (E-box) (AID 2282936); details: HepG2 E-box cis-reporter transcription, actives raise or lower the signal
# How it was run: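 Multiplexed CIS reporter system in transiently transfected HepG2 cells measures native transcription factor activity. Reporter RNA after 24 h exposure is profiled by RT-PCR-capillary electrophoresis.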
# [19] = biological target: Aryl hydrocarbon receptor (Homo sapiens) (UniProt P35869); test: ATG_Ahr_CIS: Attagene CIS-FACTORIAL HepG2 Assay for human Aryl Hydrocarbon Receptor (Ahr) (AID 2282930); details: HepG2 AhR cis-factorial reporter transcription; actives raise or lower the signal
# How it was run: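 HepG2 cells transiently transfected with cis-element-driven multiplexed reporter transcription units; endogenous transcription factor activity measured as reporter mRNA 24 h after dosing. RT-PCR, 6-FAM labelling, HpaI digestion, capillary electrophoresis; bidirectional fitting versus DMSO baseline.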
# Chain of Hepatocyte nuclear factor 3-beta (Homo sapiens) (Q9Y261 whole entry, looked up): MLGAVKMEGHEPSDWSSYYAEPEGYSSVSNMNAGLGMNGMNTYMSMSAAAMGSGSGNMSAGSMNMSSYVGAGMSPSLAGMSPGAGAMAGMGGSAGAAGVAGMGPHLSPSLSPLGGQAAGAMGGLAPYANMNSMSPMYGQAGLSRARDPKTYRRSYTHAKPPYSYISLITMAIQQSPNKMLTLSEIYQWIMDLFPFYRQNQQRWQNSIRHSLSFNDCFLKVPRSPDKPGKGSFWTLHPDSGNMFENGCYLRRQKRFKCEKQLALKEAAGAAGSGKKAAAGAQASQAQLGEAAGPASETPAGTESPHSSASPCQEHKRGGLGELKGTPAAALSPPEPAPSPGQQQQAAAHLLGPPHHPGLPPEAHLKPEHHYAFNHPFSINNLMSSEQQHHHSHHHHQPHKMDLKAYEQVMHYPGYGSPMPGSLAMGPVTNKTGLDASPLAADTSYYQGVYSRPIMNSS
# Chain of Transcription factor E2F1 (Homo sapiens) (Q01094 whole entry, looked up): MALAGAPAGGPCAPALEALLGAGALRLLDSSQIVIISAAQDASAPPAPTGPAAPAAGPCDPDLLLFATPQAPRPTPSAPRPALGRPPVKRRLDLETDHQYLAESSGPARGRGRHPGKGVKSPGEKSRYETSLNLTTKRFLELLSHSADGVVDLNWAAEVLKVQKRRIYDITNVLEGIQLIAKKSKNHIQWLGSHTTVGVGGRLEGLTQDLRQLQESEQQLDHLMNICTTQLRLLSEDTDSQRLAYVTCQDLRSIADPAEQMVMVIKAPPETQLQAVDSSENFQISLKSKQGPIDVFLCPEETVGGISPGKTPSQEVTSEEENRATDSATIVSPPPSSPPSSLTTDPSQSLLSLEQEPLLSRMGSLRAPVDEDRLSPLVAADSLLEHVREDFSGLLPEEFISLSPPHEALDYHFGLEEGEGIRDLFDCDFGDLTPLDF
# Chain of Retinoic acid receptor alpha (Homo sapiens) (P10276 whole entry, looked up): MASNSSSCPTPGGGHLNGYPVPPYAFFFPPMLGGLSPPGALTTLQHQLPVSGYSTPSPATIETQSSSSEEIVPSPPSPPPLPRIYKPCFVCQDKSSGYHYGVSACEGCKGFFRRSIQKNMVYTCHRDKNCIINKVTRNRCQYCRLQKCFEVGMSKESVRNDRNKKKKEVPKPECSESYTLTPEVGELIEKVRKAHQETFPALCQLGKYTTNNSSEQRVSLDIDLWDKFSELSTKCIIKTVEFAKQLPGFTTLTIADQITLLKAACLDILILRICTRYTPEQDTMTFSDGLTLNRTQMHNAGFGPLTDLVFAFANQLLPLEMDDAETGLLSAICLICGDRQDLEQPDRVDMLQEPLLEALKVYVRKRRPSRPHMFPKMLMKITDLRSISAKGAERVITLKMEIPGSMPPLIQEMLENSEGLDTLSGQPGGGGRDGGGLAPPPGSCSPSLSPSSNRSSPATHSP
# Chain of Aryl hydrocarbon receptor (Homo sapiens) (P35869 whole entry, looked up): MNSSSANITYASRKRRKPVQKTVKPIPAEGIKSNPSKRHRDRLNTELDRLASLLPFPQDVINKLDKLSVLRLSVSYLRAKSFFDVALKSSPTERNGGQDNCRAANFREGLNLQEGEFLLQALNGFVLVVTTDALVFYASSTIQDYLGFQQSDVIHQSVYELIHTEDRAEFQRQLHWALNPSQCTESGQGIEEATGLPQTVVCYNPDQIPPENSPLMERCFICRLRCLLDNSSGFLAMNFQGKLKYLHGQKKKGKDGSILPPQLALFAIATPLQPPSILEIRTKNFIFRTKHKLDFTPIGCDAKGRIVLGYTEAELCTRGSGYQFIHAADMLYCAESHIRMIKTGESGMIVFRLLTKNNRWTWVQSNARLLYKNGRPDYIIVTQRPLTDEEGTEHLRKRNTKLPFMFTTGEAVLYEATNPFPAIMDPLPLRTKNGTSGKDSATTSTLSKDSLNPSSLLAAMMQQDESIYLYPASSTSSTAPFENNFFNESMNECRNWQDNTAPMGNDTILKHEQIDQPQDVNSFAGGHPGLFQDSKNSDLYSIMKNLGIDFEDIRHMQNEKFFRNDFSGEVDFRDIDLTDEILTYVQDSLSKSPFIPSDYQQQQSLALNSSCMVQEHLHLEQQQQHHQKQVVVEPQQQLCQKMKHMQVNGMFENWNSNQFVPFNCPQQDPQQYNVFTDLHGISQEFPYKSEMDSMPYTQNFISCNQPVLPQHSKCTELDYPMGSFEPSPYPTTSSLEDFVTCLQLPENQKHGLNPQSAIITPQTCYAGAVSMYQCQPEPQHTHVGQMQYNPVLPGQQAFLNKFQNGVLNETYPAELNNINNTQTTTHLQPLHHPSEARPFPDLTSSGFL
# Chain of CCAAT/enhancer-binding protein beta (Homo sapiens) (P17676 whole entry, looked up): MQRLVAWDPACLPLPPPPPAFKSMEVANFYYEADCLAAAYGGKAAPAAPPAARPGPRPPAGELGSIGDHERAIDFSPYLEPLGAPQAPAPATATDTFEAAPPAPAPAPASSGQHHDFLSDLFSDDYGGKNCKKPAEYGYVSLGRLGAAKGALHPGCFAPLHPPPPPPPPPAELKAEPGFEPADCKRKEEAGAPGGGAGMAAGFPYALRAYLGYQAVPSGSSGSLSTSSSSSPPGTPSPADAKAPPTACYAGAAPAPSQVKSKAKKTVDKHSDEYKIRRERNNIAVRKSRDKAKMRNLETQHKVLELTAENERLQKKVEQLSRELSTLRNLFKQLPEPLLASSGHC
smiles,measurement,setting,value
O=C1C=CC(=O)N1c1ccc(Cc2ccc(N3C(=O)C=CC3=O)cc2)cc1,outcome,[1],inactive
same,AC50,[2],33.4 µM (active)
same,outcome,[3],inactive
same,AC50,[4],22.7 µM (active)
same,outcome,[5],inactive
same,outcome,[6],inactive
same,AC50,[7],51.2 µM (active)
same,AC50,[8],59.4 µM (active)
same,outcome,[9],inactive
same,outcome,[10],inactive
same,AC50,[11],21.4 µM (active)
same,outcome,[12],inactive
same,outcome,[13],inactive
same,outcome,[14],inactive
same,outcome,[15],inactive
same,outcome,[16],inactive
same,outcome,[17],inactive
CN(N=O)C(=O)N[C@@H]1[C@@H](O)[C@H](O)[C@@H](CO)O[C@@H]1O,outcome,[1],inactive
same,outcome,[2],inactive
same,outcome,[3],inactive
same,outcome,[4],inactive
same,outcome,[5],inactive
same,outcome,[6],inactive
same,outcome,[7],inactive
same,outcome,[8],inactive
same,outcome,[9],inactive
same,outcome,[18],inactive
same,outcome,[10],inactive
same,outcome,[11],inactive
same,outcome,[12],inactive
same,outcome,[13],inactive
same,outcome,[14],inactive
same,outcome,[15],inactive
same,outcome,[16],inactive
same,outcome,[17],inactive
CCOC(OCC)OCC,outcome,[1],inactive
same,outcome,[2],inactive
same,outcome,[3],inactive
same,outcome,[4],inactive
same,outcome,[5],inactive
same,outcome,[6],inactive
same,outcome,[7],inactive
same,outcome,[8],inactive
same,outcome,[9],inactive
same,outcome,[10],inactive
same,outcome,[11],inactive
same,outcome,[12],inactive
same,outcome,[14],inactive
same,outcome,[15],inactive
same,outcome,[16],inactive
same,outcome,[17],inactive
COC(F)(C(F)F)C(F)(F)F (stereo unspecified),outcome,[1],inactive
same,outcome,[2],inactive
same,outcome,[3],inactive
same,outcome,[4],inactive
same,outcome,[5],inactive
same,outcome,[6],inactive
same,outcome,[7],inactive
same,outcome,[8],inactive
same,outcome,[9],inactive
same,outcome,[18],inactive
same,outcome,[10],inactive
same,outcome,[11],inactive
same,outcome,[12],inactive
same,outcome,[14],inactive
same,outcome,[15],inactive
same,outcome,[16],inactive
same,outcome,[17],inactive
Oc1ccc(C2(c3ccc(O)c(C4CCCCC4)c3)CCCCC2)cc1C1CCCCC1,outcome,[1],inactive
same,outcome,[2],inactive
same,outcome,[3],inactive
same,outcome,[19],inactive
same,AC50,[5],33.4 µM (active)
same,outcome,[6],inactive
same,outcome,[7],inactive
same,AC50,[8],8.25 µM (active)
same,outcome,[9],inactive
same,outcome,[18],inactive
same,outcome,[10],inactive
same,AC50,[11],8.92 µM (active)
same,AC50,[12],8.87 µM (active)
same,outcome,[13],inactive
same,AC50,[14],16.5 µM (active)
same,outcome,[16],inactive
same,AC50,[17],8.81 µM (active)
OCCCC(F)(F)C(F)(F)C(F)(F)C(F)(F)C(F)(F)C(F)(F)C(F)(F)C(F)(F)F,AC50,[1],21 µM (active)
same,outcome,[2],inactive
same,outcome,[3],inactive
same,outcome,[19],inactive
same,outcome,[5],inactive
same,outcome,[6],inactive
same,AC50,[7],64.3 µM (active)
same,AC50,[8],22 µM (active)
same,outcome,[9],inactive
same,outcome,[18],inactive
same,outcome,[10],inactive
same,outcome,[11],inactive
same,outcome,[12],inactive
same,outcome,[13],inactive
same,outcome,[14],inactive
same,outcome,[15],inactive
same,outcome,[16],inactive
same,outcome,[17],inactive
CCOC(=O)C1CC(=O)C(=C(O)C2CC2)C(=O)C1 (stereo unspecified),outcome,[1],inactive
same,outcome,[2],inactive
same,outcome,[3],inactive
same,outcome,[4],inactive
same,outcome,[19],inactive
same,outcome,[5],inactive
same,outcome,[6],inactive
same,outcome,[7],inactive
same,outcome,[8],inactive
same,outcome,[9],inactive
same,outcome,[10],inactive
same,outcome,[11],inactive
same,outcome,[12],inactive
same,outcome,[13],inactive
same,outcome,[14],inactive
same,outcome,[15],inactive
same,outcome,[16],inactive
same,outcome,[17],inactive

# — PubChem BioAssay (EPA / NIEHS)
